About 8,800 targets were measured; listed, in parts, are those with a hit and a random draw of the rest. About 0.5% of all pairs of compound and target were hits. Values without a mark were called inactive.
Compound: C1=CC=C(C=C1)[C@H](COC2=CC3=C(C=C2)NC(=O)N3)NC(=O)C4=CC=CN(C4=O)CC5=CC(=C(C=C5)F)F
Test: log2 fold change, soluble protein after heating vs DMSO (PISA); higher = thermal stabilisation; K562 lysate, 10 uM; active = over 0.2 and 3.5 SD of the protein, either way, in both replicates (recomputed)
Procedure, shortened: (§1)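 Log-two fold change in thermal stability relative to solvent controls is reported from duplicates. For each sample, crude K562 extract from dounce-homogenised pellets in PBS pH 7.4 with 1 mM MgCl2, at 1 mg/mL protein, was treated with 10 μM compound for 30 min. Aliquots heated for 3 min across 48°C-58°C were pooled, brought to 0.5% NP-40 at 4°C and cleared at 21,000xg for 90 min. The supernatant was quantified by TMTpro 16plex LC-MS/MS with channel sums equalised.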

Chain of UniProt P27216 (P27216 whole entry, looked up): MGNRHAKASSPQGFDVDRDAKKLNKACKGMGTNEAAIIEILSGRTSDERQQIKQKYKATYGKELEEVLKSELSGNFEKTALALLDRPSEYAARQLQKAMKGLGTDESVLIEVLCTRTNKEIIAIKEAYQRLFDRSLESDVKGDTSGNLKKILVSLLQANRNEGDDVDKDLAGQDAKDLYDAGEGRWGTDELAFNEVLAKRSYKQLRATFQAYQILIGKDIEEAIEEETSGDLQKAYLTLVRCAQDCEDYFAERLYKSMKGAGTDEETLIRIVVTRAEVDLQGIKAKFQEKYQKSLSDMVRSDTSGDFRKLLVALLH
Chain of UniProt Q5VST6 (Q5VST6 whole entry, looked up): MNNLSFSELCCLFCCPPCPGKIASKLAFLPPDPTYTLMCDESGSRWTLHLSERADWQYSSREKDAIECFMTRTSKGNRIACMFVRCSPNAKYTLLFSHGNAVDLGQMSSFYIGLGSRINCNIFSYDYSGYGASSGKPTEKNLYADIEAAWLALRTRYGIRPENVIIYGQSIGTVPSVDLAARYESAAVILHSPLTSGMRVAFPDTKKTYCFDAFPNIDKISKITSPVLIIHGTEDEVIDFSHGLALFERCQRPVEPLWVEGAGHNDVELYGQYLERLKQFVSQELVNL
Chain of UniProt Q9BR61 (Q9BR61 whole entry, looked up): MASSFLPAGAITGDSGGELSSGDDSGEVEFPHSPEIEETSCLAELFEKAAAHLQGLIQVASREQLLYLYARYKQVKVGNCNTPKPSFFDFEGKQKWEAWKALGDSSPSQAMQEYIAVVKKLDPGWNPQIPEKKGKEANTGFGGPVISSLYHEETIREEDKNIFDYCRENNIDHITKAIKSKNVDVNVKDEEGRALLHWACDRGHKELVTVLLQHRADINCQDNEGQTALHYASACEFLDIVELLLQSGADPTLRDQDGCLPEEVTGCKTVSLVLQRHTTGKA
Chain of UniProt P10398 (P10398 whole entry, looked up): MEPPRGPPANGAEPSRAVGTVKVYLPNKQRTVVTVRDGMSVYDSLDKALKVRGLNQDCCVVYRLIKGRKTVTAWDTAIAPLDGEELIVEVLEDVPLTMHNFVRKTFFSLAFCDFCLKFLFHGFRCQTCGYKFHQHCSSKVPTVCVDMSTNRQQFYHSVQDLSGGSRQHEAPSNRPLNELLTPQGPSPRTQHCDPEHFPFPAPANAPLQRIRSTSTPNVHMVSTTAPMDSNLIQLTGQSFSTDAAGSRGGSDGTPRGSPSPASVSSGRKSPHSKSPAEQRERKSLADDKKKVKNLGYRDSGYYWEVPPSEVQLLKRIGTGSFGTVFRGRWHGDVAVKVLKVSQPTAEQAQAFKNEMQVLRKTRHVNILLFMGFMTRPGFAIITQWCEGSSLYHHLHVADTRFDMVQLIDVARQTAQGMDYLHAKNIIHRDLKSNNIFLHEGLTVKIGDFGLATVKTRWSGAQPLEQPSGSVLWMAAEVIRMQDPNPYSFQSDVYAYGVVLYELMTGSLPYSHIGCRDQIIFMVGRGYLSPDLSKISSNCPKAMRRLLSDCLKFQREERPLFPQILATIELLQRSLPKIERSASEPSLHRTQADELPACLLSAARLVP
Chain of UniProt Q6AI12 (Q6AI12 whole entry, looked up): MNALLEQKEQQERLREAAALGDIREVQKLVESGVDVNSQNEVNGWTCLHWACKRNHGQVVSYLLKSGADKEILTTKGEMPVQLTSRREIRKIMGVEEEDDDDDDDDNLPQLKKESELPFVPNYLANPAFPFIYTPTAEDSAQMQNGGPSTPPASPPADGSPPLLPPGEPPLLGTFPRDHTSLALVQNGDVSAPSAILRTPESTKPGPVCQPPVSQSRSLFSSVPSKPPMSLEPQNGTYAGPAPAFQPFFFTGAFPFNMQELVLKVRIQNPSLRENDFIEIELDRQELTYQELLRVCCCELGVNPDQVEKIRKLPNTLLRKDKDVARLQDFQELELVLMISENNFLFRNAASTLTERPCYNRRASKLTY
Chain of UniProt Q9UHB7 (Q9UHB7 whole entry, looked up): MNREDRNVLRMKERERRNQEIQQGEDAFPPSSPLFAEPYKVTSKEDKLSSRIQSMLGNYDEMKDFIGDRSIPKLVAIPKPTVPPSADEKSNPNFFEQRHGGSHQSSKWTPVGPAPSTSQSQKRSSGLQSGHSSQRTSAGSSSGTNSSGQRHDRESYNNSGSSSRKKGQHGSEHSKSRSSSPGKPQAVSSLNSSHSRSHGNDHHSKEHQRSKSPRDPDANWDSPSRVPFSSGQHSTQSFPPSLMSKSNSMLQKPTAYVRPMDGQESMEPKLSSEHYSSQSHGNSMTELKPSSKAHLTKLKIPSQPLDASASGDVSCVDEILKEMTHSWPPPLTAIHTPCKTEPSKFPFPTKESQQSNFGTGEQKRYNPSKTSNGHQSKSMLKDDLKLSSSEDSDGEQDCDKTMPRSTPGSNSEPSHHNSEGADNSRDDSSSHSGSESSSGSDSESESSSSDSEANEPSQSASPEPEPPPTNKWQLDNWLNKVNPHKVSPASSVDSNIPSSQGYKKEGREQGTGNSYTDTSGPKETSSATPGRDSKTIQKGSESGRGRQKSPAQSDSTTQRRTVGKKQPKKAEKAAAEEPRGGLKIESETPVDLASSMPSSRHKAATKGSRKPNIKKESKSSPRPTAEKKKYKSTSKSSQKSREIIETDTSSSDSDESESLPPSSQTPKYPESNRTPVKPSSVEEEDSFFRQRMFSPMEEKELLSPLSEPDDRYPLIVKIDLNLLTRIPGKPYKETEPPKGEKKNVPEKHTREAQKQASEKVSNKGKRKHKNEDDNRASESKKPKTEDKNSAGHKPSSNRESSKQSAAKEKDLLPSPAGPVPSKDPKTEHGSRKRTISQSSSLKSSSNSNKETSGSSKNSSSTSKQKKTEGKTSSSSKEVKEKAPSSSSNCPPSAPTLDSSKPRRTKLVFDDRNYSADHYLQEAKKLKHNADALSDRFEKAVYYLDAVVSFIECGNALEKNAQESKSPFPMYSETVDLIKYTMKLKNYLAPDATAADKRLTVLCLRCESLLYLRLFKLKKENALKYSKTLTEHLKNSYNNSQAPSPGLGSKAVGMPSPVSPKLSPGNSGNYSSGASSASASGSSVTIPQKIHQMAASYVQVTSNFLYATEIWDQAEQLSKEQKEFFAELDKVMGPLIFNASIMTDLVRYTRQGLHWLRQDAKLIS
Chain of UniProt Q9UKV3 (Q9UKV3 whole entry, looked up): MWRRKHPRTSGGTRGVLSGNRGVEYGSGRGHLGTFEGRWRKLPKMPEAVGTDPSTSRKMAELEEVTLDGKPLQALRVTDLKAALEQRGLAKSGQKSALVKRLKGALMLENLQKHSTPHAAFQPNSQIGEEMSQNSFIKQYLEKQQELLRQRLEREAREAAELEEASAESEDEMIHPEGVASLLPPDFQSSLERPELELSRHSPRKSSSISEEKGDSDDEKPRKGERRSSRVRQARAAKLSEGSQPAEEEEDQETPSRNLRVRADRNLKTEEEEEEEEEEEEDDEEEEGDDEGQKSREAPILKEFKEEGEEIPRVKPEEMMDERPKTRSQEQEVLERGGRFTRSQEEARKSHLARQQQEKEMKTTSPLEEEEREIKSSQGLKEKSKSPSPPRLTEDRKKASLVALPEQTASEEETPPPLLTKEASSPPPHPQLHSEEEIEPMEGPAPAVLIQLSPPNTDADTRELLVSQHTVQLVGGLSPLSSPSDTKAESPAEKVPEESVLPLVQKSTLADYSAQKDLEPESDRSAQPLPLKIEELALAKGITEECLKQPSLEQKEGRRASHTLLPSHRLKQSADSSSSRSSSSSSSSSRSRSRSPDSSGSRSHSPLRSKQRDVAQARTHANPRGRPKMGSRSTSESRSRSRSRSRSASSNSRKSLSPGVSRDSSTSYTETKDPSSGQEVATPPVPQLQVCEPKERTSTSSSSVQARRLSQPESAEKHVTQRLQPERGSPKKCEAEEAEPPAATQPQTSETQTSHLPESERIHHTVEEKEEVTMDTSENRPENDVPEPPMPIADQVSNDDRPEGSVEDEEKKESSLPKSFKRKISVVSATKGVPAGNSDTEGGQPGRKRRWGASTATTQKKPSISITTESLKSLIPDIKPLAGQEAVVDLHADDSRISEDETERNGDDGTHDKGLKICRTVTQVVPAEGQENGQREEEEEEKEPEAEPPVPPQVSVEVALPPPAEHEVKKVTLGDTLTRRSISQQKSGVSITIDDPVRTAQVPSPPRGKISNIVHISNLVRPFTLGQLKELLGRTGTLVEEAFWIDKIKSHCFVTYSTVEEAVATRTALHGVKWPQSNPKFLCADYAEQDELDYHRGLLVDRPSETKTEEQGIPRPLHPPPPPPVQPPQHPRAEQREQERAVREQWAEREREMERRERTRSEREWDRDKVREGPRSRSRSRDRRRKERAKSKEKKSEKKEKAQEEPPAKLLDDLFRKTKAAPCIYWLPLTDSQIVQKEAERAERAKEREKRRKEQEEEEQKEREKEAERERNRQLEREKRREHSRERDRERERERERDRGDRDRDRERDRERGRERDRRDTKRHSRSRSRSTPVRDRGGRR
Chain of UniProt Q3SXY8 (Q3SXY8 whole entry, looked up): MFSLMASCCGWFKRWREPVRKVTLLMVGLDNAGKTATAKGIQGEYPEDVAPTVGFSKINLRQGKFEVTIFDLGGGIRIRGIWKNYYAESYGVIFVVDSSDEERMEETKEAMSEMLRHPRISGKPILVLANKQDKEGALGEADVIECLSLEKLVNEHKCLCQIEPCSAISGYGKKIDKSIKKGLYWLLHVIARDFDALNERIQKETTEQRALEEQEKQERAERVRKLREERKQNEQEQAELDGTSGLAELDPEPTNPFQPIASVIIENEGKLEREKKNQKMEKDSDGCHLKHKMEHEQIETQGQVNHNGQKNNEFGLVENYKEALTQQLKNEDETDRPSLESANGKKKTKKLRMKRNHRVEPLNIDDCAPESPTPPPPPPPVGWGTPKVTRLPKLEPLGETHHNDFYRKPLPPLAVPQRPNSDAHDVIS
Chain of UniProt P07311 (P07311 whole entry, looked up): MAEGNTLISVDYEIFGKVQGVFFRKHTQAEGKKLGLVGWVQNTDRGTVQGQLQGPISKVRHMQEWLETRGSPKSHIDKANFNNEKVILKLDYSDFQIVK

Target	log2 fold change
ARGLU1 (UniProt Q9NWB6)	0.049
ANXA13 isoform 2 (UniProt P27216)	0.058
ARL13B (UniProt Q3SXY8)	0.087
ABHD13 (UniProt Q7L211)	0.043
ANKRD40 (UniProt Q6AI12)	0.133
AIMP1 isoform 2 (UniProt Q12904)	-0.033
ACSL1 (UniProt P33121)	-0.136
AK4 (UniProt P27144)	0.025
AIFM2 (UniProt Q9BRQ8)	0.668 (active)
AGO4 (UniProt Q9HCK5)	0.014
ADRM1 (UniProt Q16186)	-0.005
AKT1 (UniProt P31749)	0.011
ACTG1 (UniProt I3L4N8)	-0.042
ABCF3 (UniProt Q9NUQ8)	0.002
ABCF2 isoform 2 (UniProt Q9UG63)	-0.022
ACIN1 (UniProt E7EQT4)	0.04
ABHD17B (UniProt Q5VST6)	0.014
ABL2 (UniProt P42684)	-0.026
AKR1B1 (UniProt P15121)	0.015

Target	log2 fold change
AKAP8 (UniProt O43823)	-0.02
ALDH5A1 isoform 2 (UniProt P51649)	-0.029
APOBEC3C (UniProt Q9NRW3)	-0.003
AP1G2 (UniProt O75843)	0.082
ARAF (UniProt P10398)	0.012
ARL15 (UniProt Q9NXU5)	0.02
AFF4 (UniProt Q9UHB7)	-0.362 (active)
ACIN1 isoform 5 (UniProt Q9UKV3)	-0.002
ADD1 isoform 3 (UniProt P35611)	0.03
ALDH6A1 (UniProt Q02252)	0.011
ADAMTS5 (UniProt Q9UNA0)	0.032
AKT2 (UniProt P31751)	0.011
ACYP1 (UniProt P07311)	0.019
AK2 (UniProt P54819)	0.046
ADAM17 (UniProt P78536)	-0.098
AMDHD2 isoform 3 (UniProt Q9Y303)	0.049
ACBD6 (UniProt Q9BR61)	0.014
ACOX1 isoform 2 (UniProt Q15067)	0.035
AGTPBP1 (UniProt Q9UPW5)	0.131

Compound: CC1=C(SC2=C1C(=N[C@H](C3=NN=C(N32)C)CC(=O)N)C4=CC=C(C=C4)Cl)C
Test: as above
Procedure, shortened: as §1

Target	log2 fold change
ARGLU1 (UniProt Q9NWB6)	0.009
ANXA13 isoform 2 (UniProt P27216)	-0.041
ARL13B (UniProt Q3SXY8)	0.03
ABHD13 (UniProt Q7L211)	-0.127
ANKRD40 (UniProt Q6AI12)	0.072
AIMP1 isoform 2 (UniProt Q12904)	0.01
ACSL1 (UniProt P33121)	0.004
AK4 (UniProt P27144)	-0.038
AIFM2 (UniProt Q9BRQ8)	0.008
AGO4 (UniProt Q9HCK5)	0.022
ADRM1 (UniProt Q16186)	0.007
AKT1 (UniProt P31749)	-0.028
ACTG1 (UniProt I3L4N8)	-0.082
ABCF3 (UniProt Q9NUQ8)	-0.016
ABCF2 isoform 2 (UniProt Q9UG63)	-0.011
ACIN1 (UniProt E7EQT4)	0.015
ABHD17B (UniProt Q5VST6)	0.044
ABL2 (UniProt P42684)	0.016
AKR1B1 (UniProt P15121)	0.066

Target	log2 fold change
AKAP8 (UniProt O43823)	0.073
ALDH5A1 isoform 2 (UniProt P51649)	-0.018
APOBEC3C (UniProt Q9NRW3)	0.032
AP1G2 (UniProt O75843)	-0.09
ARAF (UniProt P10398)	-0.002
ARL15 (UniProt Q9NXU5)	-0.005
AFF4 (UniProt Q9UHB7)	-0.269
ACIN1 isoform 5 (UniProt Q9UKV3)	0.019
ADD1 isoform 3 (UniProt P35611)	0.016
ALDH6A1 (UniProt Q02252)	-0.111
ADAMTS5 (UniProt Q9UNA0)	0.115
AKT2 (UniProt P31751)	0.003
ACYP1 (UniProt P07311)	-0.026
AK2 (UniProt P54819)	-0.013
ADAM17 (UniProt P78536)	-0.251 (active)
AMDHD2 isoform 3 (UniProt Q9Y303)	0.016
ACBD6 (UniProt Q9BR61)	0.019
ACOX1 isoform 2 (UniProt Q15067)	-0.002
AGTPBP1 (UniProt Q9UPW5)	-0.13
